EWS-Fli inh: blocks EWS/Fli oncoprotein-driven transcription. inhibition, % at 12.6 µM. 0.67% of 350,000 active. A673 NR0B1-luciferase reporter, viability-normalised;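 active = mean inhibition of at least 50% after viability correction, with every replicate also passing that limit; inconclusive = mean reaches 50% but only one of two replicates passes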;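 also: firefly luciferase signal divided by Alamar Blue viability fluorescence both relative to DMSO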
PAX8 inh HTS: inhibitors of PAX8 transcriptional activity in RMG-I cells. 1.2% of 360,000 active. RMG-I TPO-luciferase reporter, SteadyGlo, 24 h. inhibition, % at 12.6 µM;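 active = mean replicate inhibition at least 60% with every replicate also reaching 60%; inconclusive = only one of the two criteria is met; inactive = mean below 60% and not all replicates reaching 60%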;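 also: luciferase light reporting Pax8 driven TPO promoter activity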
FXN GAA850 act: activators of GAA850 frataxin (FXN) promoter; activation, % at 6 µM; HEK293 lucGAA850 FXN promoter luciferase reporter, 24 h; percent of 10 µM SAHA response; 0.56% of 360,000 active; AID 540364;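 active = activation above the average of all compounds screened plus 3 SD, cutoff fixed separately per campaign, cut at about 7.5% in these data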
F508del corr: CFTR F508del correction in bronchial cells. CFBE cells, YFP halide quenching; stimulated with forskolin plus potentiator P3; % fluorescence drop versus neutral controls. 0.36% of 350,000 active. activity (quench increase), % at 7.58 µM;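 active = mean added fluorescence quench of at least 8% versus neutral control, with both replicates also reaching 8%; inconclusive = only one of the mean or replicate conditions met; inactive = mean below 8% and not both replicates reaching 8%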;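 also: cells transiently co-express mutant CFTR-F508del with the halide-sensitive YFP; corrector assay measuring rescue of mutant channel to the surface after 24 h compound exposure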
Env fusion inh: inhibitors of HIV Env-mediated cell fusion | HeLa-JRFL Env/CEM21 cell fusion, luciferase | inhibition, % at 12.3 µM | 1.1% of 360,000 active;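 active = mean replicate inhibition score of at least 50 and every replicate individually at or above 50; inconclusive = only one of the two criteria met; inactive = mean below 50 and not all replicates reaching 50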
Each line names hits and unclear results; the compound was inactive in the other large screens; ! = not confirmed by another sample; [ ] = dose if it differs, or a comment. Rows were chosen to be rich in hits. Some 2.5% of all compounds tested hit in one or more screens of this group.

COc1ccc(NC(=O)CSc2nc(O)cc(=O)n2-c2ccccc2)cc1	none
C[C@@H]1CN([C@H](C)CO)S(=O)(=O)c2ccc(C#Cc3ccncc3)cc2O[C@H]1CN(C)C(=O)C1CCCCC1	PAX8 inh HTS 78 (no result: FXN GAA850 act)
Cc1ccc(S(=O)(=O)n2cc(-c3ccccc3)c3ccccc32)cc1	EWS-Fli inh 60
Fc1ccc2nc(C3CCN(Cc4nc(CC5CC5)no4)CC3)[nH]c2c1	F508del corr 8.6
CCC(=O)Nc1ccc2c(c1)C(=O)N(C)[C@@H]1CC[C@@H](CC(=O)NCc3ccccc3)O[C@H]1CO2	none (no result: FXN GAA850 act)
CC1Cc2ccccc2N1C(=S)NC(=O)c1ccc(Cl)cc1Cl (stereo not drawn)	PAX8 inh HTS 62 (no result: Env fusion inh)
CC#CCOCC1CNC(=O)O1 (stereo not drawn)	F508del corr 17.7
C[C@@H]1CN([C@H](C)CO)C(=O)c2cc(NS(=O)(=O)c3ccc(Cl)cc3)ccc2O[C@H]1CN(C)C(=O)Nc1ccc2c(c1)OCO2	none (no result: PAX8 inh HTS, FXN GAA850 act, Env fusion inh)
CCC(=O)Nc1ccc2c(c1)OC[C@H](C)N(C(=O)C1CCC1)C[C@@H](C)[C@@H](OC)CN(C)C2=O	none (no result: FXN GAA850 act, Env fusion inh)
CNC[C@@H]1Oc2ccc(NC(=O)CCN3CCOCC3)cc2C(=O)N([C@@H](C)CO)C[C@H]1C	none (no result: FXN GAA850 act)
COc1c(F)cccc1C1=CC(=O)C[C@H](c2ccc3c(c2)OCO3)C1	none
COc1cccc(-n2nc(C#N)c(Cl)cc2=O)c1	EWS-Fli inh 58, PAX8 inh HTS 98
C[C@H](CO)N1C[C@H](C)[C@H](CN(C)Cc2ccccc2)Oc2ccc(NC(=O)Nc3ccc(C(F)(F)F)cc3)cc2CC1=O	none (no result: FXN GAA850 act)
CCOC(=O)N1CCN(c2ncnc3c2[nH]c2ccc(OC)cc23)CC1	none (no result: EWS-Fli inh, F508del corr)
Oc1ccc(-c2n[nH]c(C(F)(F)F)c2-c2ccccc2)c(O)c1	none
Cc1ccc(CNC(=O)CN2NS(=O)(=O)c3ccccc3C2=O)cc1	none
CCCNC(=O)N1C[C@H](C)[C@@H](OC)CN(C)C(=O)c2ccc(NC(C)=O)cc2OC[C@@H]1C	none (no result: EWS-Fli inh, PAX8 inh HTS, FXN GAA850 act, Env fusion inh)
CCCC(=O)Nc1ccc2c(c1)OC[C@@H](C)N(Cc1cccc(F)c1)C[C@H](C)[C@@H](OC)CN(C)C2=O	none (no result: FXN GAA850 act, Env fusion inh)
Cc1ccc(-n2ncc3c(N4CCN(c5ccccc5)CC4)ncnc32)c(C)c1	Env fusion inh 90 (no result: EWS-Fli inh, F508del corr)
C[C@H]1CCCCO[C@@H](CN(C)Cc2ccc(C(=O)O)cc2)[C@@H](C)CN([C@@H](C)CO)C(=O)c2cc(NS(=O)(=O)c3ccc(Cl)cc3)ccc2O1	PAX8 inh HTS 87 (no result: FXN GAA850 act)
COc1ccc(C(=O)Nc2ccc(-c3ccc(C)o3)cc2)cc1S(=O)(=O)N1CCOCC1	Env fusion inh 63.4 (no result: EWS-Fli inh, F508del corr)
CN(C)C(=O)C[C@H]1CC[C@H]2[C@@H](COC[C@H](O)CN2C(=O)C2CC2)O1	none (no result: FXN GAA850 act, Env fusion inh)
CCOc1ccc(-c2ccc(SC)nn2)cc1	EWS-Fli inh 79.0, PAX8 inh HTS 75.0
CCOc1ccccc1N=Cc1c(O)c2ccccc2oc1=O	none
COc1ccc(CC(=O)NC(c2ccccc2)c2ccc(C)cc2)c(OC)c1 (stereo not drawn)	F508del corr 8.0
CCC(C)(C)NC(=O)C(c1ccc(OC)cc1)N(Cc1ccco1)C(=O)CCC(=O)Nc1cc(C)on1 (stereo not drawn)	Env fusion inh 33.9 (no result: EWS-Fli inh, F508del corr)
N#C[C@H]1[C@@H](c2ccc(C#Cc3ccc(F)cc3)cc2)[C@H](CO)N1C(=O)Nc1ccc(F)cc1	PAX8 inh HTS 94 (no result: FXN GAA850 act)
C[C@H]1CN([C@@H](C)CO)C(=O)c2cc(NS(=O)(=O)c3ccc(F)cc3)ccc2O[C@@H]1CN(C)S(=O)(=O)c1cccs1	none (no result: FXN GAA850 act)
COCC(=O)N1C[C@H](C)[C@@H](OC)CN(C)C(=O)c2cc(NC(=O)NC(C)C)ccc2OC[C@H]1C	none (no result: FXN GAA850 act)
O=S(=O)(N[C@H]1CC[C@H](CCNS(=O)(=O)c2ccccc2Cl)O[C@@H]1CO)c1ccccc1	none (no result: FXN GAA850 act)
C[C@@H]1CCCCO[C@@H](CN(C)Cc2ccc3c(c2)OCO3)[C@@H](C)CN([C@@H](C)CO)C(=O)c2cc(NS(=O)(=O)c3ccc(Cl)cc3)ccc2O1	EWS-Fli inh 69.4! (no result: FXN GAA850 act)
O=C(NN=C1CCCC1)c1cccs1	none (no result: EWS-Fli inh, F508del corr)
Fc1cccc2sc(Nc3nnc(-c4ccccc4)o3)nc12	none (no result: EWS-Fli inh, PAX8 inh HTS, F508del corr)
COc1cccc(S(=O)(=O)N2CC3(CN(C(=O)Nc4cccc(F)c4)[C@@H](CO)c4[nH]c5cc(OC)ccc5c43)C2)c1	Env fusion inh 93.3[16.7 µM] (no result: PAX8 inh HTS, FXN GAA850 act)
CN(C[C@H](Cc1ccccc1)N(C[C@H](CC1CCCCC1)N(CCc1ccccc1)N=O)N=O)N=O	Env fusion inh 67
COC(=O)C1=CN(c2ccc(OC)cc2)C(N)=C(C#N)C1c1ccc(OC)cc1 (stereo not drawn)	none (no result: FXN GAA850 act)
CCOC(=O)c1cccc(NC(=O)CSc2nc3cccnc3n2C)c1	Env fusion inh 62.5 (no result: EWS-Fli inh, F508del corr)
COc1ccc(CCNc2ccncn2)cc1	Env fusion inh 56.0 (no result: EWS-Fli inh, PAX8 inh HTS, F508del corr)
Cn1c(/C=C/c2ccccc2)nc2ccccc21	EWS-Fli inh 59.1, PAX8 inh HTS 78.8
C=CCC[C@H](Cc1ccc(F)cc1)C(=O)OC[C@@H](Cc1c[nH]c2ccccc12)NC(=O)[C@H](CC=C)CC(=O)N(CCO)Cc1ccccc1	PAX8 inh HTS 76.7
COc1ccc(-c2sc3ccc(N4CCOCC4)cc3c2C#CCCO)cc1	PAX8 inh HTS 65.1
C[C@H]1CN([C@@H](C)CO)C(=O)c2cccc(NS(=O)(=O)c3cn(C)cn3)c2O[C@H]1CN(C)C(=O)Nc1ccc(F)cc1	none (no result: FXN GAA850 act)
COC(=O)[C@@]1(Cc2ccccc2)[C@H]2C(=O)N(Cc3ccccc3)C(=O)[C@H]2[C@H]2CN=C(SCc3ccccc3)N21	Env fusion inh 76
COc1ccc(OC)c(Nc2cc3ccccc3c(=O)[nH]2)c1	EWS-Fli inh 61.5
O=C1C=CCCN1C(=O)/C=C/c1cccc(C(F)(F)F)c1	EWS-Fli inh 62 (no result: FXN GAA850 act)
Cc1ccc(Cn2nnc3c(=O)n(Cc4cccc(C)c4)cnc32)cc1	none (no result: EWS-Fli inh, PAX8 inh HTS, F508del corr, Env fusion inh)
Nc1n[nH]c(N)c1N=Nc1cccc(F)c1	none (no result: EWS-Fli inh, F508del corr)
NNc1nc2c(-c3ccc(F)cc3)nnn2c2ccccc12	none
C[C@H]1CCCCO[C@H](CN(C)S(=O)(=O)c2ccc(Cl)cc2)[C@@H](C)CN([C@@H](C)CO)C(=O)c2cc(NC(=O)C3CCCCC3)ccc2O1	none (no result: FXN GAA850 act)
O=C(C[C@@H]1C=C[C@H](NS(=O)(=O)c2cccc(F)c2)[C@@H](CO)O1)N1CCCCC1	none (no result: FXN GAA850 act)
COc1ccc(C2Nc3ccccc3C(=O)N2c2ccc(F)cc2)cc1CSc1ccccn1 (stereo not drawn)	PAX8 inh HTS 136.2 (no result: Env fusion inh)
CCC(=O)N1CC2(C1)CN(C(=O)Nc1ccc(F)cc1)[C@H](CO)c1c2c2ccc(OC)cc2n1C	none (no result: PAX8 inh HTS, FXN GAA850 act, Env fusion inh)
CN(CC(=O)Nc1cc(S(=O)(=O)N2CCCCCC2)ccc1Cl)Cc1ccc2c(c1)OCO2	none
Nc1ccc(-c2ncc(-c3ccccc3)o2)cc1	EWS-Fli inh 64.9
CCOC(=O)C1CCN(c2ncnc3c2c(-c2ccccc2)cn3-c2ccccc2)CC1	none
COc1ccc(C2SCC(=O)N2CCc2ccc(OC)c(OC)c2)cc1 (stereo not drawn)	EWS-Fli inh 53.9
COc1cccc(C(=O)Nc2ccc3c(c2)C(=O)N(C)C[C@H](OC)[C@@H](C)CN(C(C)=O)[C@H](C)CO3)c1	none (no result: FXN GAA850 act)
